Source: PubChem BioAssay (National Center for Advancing Translational Sciences (NCATS))
A selection: hits, their analogues and other compounds. The true share with any hit is near 2.7%.
ALOX12 inh – Primary qHTS assay for inhibitors of human arachidonate 12S-lipoxygenase (ALOX12): Round 2; Polyunsaturated fatty acid lipoxygenase ALOX12 (Homo sapiens), P18054; AID 1671190, 2021; hit rate 1.1% among 580,000; Potency, µM (doses to about 108 µM), for inactives: at the highest dose activity change, negative = inhibition, actives largely listed as inhibitors; purified 12hLO, xylenol orange hydroperoxide absorbance; further: on the % scale 0 is the no-effect control and ±100 the full control effect
Target sequence (P18054 whole entry, looked up): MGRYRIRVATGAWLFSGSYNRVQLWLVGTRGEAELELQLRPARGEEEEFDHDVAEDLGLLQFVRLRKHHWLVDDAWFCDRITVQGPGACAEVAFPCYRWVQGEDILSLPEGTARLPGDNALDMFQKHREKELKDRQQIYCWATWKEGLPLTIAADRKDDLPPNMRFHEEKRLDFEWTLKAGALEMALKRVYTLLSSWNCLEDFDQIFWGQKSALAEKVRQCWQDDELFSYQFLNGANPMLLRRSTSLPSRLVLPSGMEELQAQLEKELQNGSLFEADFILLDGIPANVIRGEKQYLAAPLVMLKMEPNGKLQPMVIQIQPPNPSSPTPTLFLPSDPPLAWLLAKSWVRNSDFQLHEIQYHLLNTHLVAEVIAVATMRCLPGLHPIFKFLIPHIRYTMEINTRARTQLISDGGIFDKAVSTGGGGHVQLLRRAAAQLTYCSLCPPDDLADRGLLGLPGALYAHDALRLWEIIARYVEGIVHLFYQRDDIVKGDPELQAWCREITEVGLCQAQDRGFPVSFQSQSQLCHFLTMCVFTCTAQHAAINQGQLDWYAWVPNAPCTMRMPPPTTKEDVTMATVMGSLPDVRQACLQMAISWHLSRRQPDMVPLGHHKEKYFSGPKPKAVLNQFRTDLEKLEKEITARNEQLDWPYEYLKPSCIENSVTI
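Hydroperoxide product was detected by ferrous iron/xylenol orange as the 573 to 405 nm absorbance ratio. Arachidonic acid at 40 uM (final) was turned over for 30 min at room temperature by 150 nM human 12hLO, pH 7.0 Hepes buffer, after 15 min compound preincubation.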
TGFb inhibitor – qHTS for Inhibitors of TGF-b | Potency, µM (titrated, usually from 46.1 µM), inactives show at the highest dose activity, negative = inhibition, hits mostly inhibitors | HepG2 CAGA-GFP TGF-b/SMAD3 reporter, GFP fluorescence, 18 h; TGF-beta stimulated, 500 pg/mL final | hit rate 1.2% among 410,000 | AID 588855, 2011; further: on the % scale 0 is the no-effect control and ±100 the full control effect; nearly all actives have a fitted effect of over 65% in size
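Inhibition was scored as loss of TGF-beta-induced (500 pg/mL final, 18 hours, 37 degrees C) GFP in HEPG2 cells carrying a CAGA-GFP reporter, in DMEM with 1% FBS. Well GFP was summed per cell; Activity was normalised to unstimulated and stimulated DMSO wells, then concentration-response fitting.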
ATXN2 expr inh – Primary qHTS for Inhibitors of ATXN expression | HEK-293 ATXN2-luciferase reporter, luminescence, 24 h | Potency, µM (top dose mostly 57 µM), without a hit: at the top dose activity change, negative = inhibition, hits mostly inhibitors | hit rate 0.72% among 360,000; further: on the % scale 0 is the no-effect control and ±100 the full control effect; nearly all actives have a fitted effect of over 55% in size
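qHTS (up to 57 uM final) was run with 24 h compound exposure of reporter cells at 37 °C. Each well was multiplexed: SteadyGlo luminescence measured ATXN2-luciferase expression after a fluorogenic Gly-Phe-AFC viability readout (25 uM final).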
HepG2 tox – qHTS for Inhibitors of TGF-b: Cytotox Counterscreen; HepG2 CAGA-GFP viability, ATP luminescence, 18 h; hit rate 0.76% among 410,000; Potency, µM (doses to about 46.1 µM), inactives show at the top dose activity change, negative = cytotoxicity, most hits filed as cytotoxic
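HepG2 CAGA-GFP cells (1000/well, DMEM with 1% FBS) received compound, then TGF-beta at 500 pg/mL final, and were incubated 18 hours at 37 degrees C. Viability was read by CellTiter-Glo luminescence. Media-only wells were set as complete cell-killing and DMSO as no toxicity.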
ATXN viability – Viability Counterscreen for Primary qHTS for Inhibitors of ATXN expression; S2 cells (HEK-293 line with an ATXN2-luciferase reporter) viability, CellTiter-Fluor protease fluorescence, 24 h; Potency, µM (titrated, usually from 56.7 µM), usual class: cytotoxic; hit rate 0.49% among 400,000; further: nearly all actives have a fitted effect of over 40% in size
* hit, by the source's call; i = inactive; ? = inconclusive; nt = no result shown; ! = not active in a repeat; [ ] = another dose, or the depositor's remark. The call rests on the fitted dose curve; in most records, active means well fitted curve in the direction sought with a large enough effect; inconclusive means small, poorly fitted or top-dose-only effect, or another doubt; inactive means no such curve, though single readings can be large; an effect the other way counts as inactive or inconclusive. Potency means the concentration at half of the fitted maximal effect.

SMILES	ALOX12 inh	TGFb inhibitor	ATXN2 expr inh	HepG2 tox	ATXN viability
COc1ccc(/C=C/c2cccc[n+]2C)c(O)c1	?	?	nt	-2%	?
Cn1c(N=Nc2ccccc2)nc2ccccc21	?	-7%	7%	7.1µM*	i
CCCCc1nn2cc(-c3ccc(F)cc3)nc2s1	27%	nt	nt	nt	nt
Cc1c(O)ccc(-c2[nH]ncc2-c2nc3ccccc3s2)c1O	-29%	-22%	-11%	-29%	i
CC(C)C[C@H](NC(=O)c1[nH]cnc1C(=O)Nc1ccccc1)C(=O)OC(C)(C)C	?	16µM*	?	-121%	?
COc1ccc(C(=O)/C=C/C(=O)N(CC(=O)NC2CCCCC2)Cc2ccccc2OC)c(O)c1	-14%	?	21µM*	-13%	nt
S=C(Nc1ccccc1)Nc1nc2ccccc2n1CCOc1ccccc1	?	5%	?	-45%	i
COc1ccccc1-c1nc(NCc2cnc(C)cn2)c2ccccc2n1	20µM*	nt	nt	nt	nt
CC(C)NS(=O)(=O)c1ccc(Cl)c(C(=O)NCc2ccc(-c3nc4ccccc4s3)o2)c1	16µM*	nt	nt	nt	nt
Oc1ccc(-c2csc(Nc3cccc4ccccc34)n2)cc1O	13µM*	?	-7%	-39%	i
COc1cc(-c2cc(OC)c3c(C)oc(C)c3c(=O)c2)ccc1O	?	-1%	1%	-17%	i
Cc1noc(C)c1-c1nc(Nc2ccc(F)cc2)c2ccccc2n1	22µM*	nt	nt	nt	nt
CCOC(=O)c1ccc(N2C(=O)c3n[nH]c(-c4ccco4)c3C2c2ccc(O)c(OC)c2)cc1 (centres undefined)	-23%	10µM*	?	-69%	?
O=C(CCc1ncc(-c2c(F)cccc2F)o1)NC1=NCCS1	1%	nt	nt	nt	nt
C=CCn1c(C)cc(C(=O)Cn2c(=O)c3c(ncn3CC)n(Cc3ccccc3)c2=O)c1C	-4%	nt	nt	nt	nt
O=C1/C(=C\c2ccco2)NC(=S)N1c1ccccc1	16µM*	-21%	13%	-21%	?
COc1cc(NC(=S)NC(=O)c2ccc(C(C)(C)C)cc2)ccc1NC(=O)c1cccs1	6.3µM*	-2%	nt	-39%	?
CCc1cccc(CC)c1NC(=S)NCCc1c(C)[nH]c2ccc(C)cc12	?	13µM*	18µM*	-102%	?
COc1ccc(-c2cc(C(F)(F)F)nc(S(=O)(=O)CCCC(=O)Nc3cccc(O)c3)n2)cc1OC	-11%	3.5µM*	-98%	5.6µM*	nt
Cc1ccc(-c2nc3ccc(C)cc3nc2-c2ccc(C)cc2)cc1	-21%	nt	nt	nt	nt
CCn1c(N2CCN(Cc3cc(C)ccc3C)CC2)nc2c1c(=O)[nH]c(=O)n2C	-1%	nt	nt	nt	nt
Cc1ccc(Cl)cc1N1CCN(Cc2nc3c([nH]2)c(=O)n(C)c(=O)n3C)CC1	-6%	nt	nt	nt	nt
CCCOC(=O)c1ccc(Oc2c(-c3ccc(OCC)cc3O)n[nH]c2C)cc1	?	11µM*	?	11µM*	nt
Cc1ccc2c(C)c(CCC(=O)Nc3cc(F)cc(F)c3)c(=O)oc2c1	8%	nt	nt	nt	nt
COc1ccccc1Nc1c2c(nc3ccc(NC(=O)c4ccc(OC)c(OC)c4)cc13)CCCC2	?	?	?	22µM*	25µM*
SMILES	ALOX12 inh	TGFb inhibitor	ATXN2 expr inh	HepG2 tox	ATXN viability
CCCN1CNC(=S)N(N2CN(CCC)CNC2=S)C1	13µM*	nt	nt	nt	nt
O=C(O)c1cccc(N/N=C/c2cc(Br)cc(Br)c2O)c1	45µM*	?	50%	-26%	i
COc1cc(C2C3=C(CCCC3=O)OC3=C2C(=O)CCC3)ccc1OS(=O)(=O)c1ccc(C)cc1	-18%	nt	nt	nt	nt
Cc1ccc(NC(=O)CCc2ncc(-c3ccccc3)o2)nc1	0%	nt	nt	nt	nt
Cc1cccc(NC(=O)CCc2ncc(-c3ccc(F)cc3)o2)c1	-4%	nt	nt	nt	nt
Cc1ccc2nc(/C(C#N)=C\c3ccc(N4CCOCC4)o3)[nH]c2c1	?	108%	60%	-19%	i
CCC(=O)NC(c1cccs1)c1cc(Cl)c2ccccc2c1O (centres undefined)	-22%	?	-30%	1%	i
C[C@H](CO)N1C[C@H](C)[C@@H](CN(C)S(=O)(=O)c2cccs2)Oc2ccc(NC(=O)Nc3ccc4c(c3)OCO4)cc2C1=O	?	-45%	-7%	-2%	i
C=CC[n+]1c(-c2ccc(C)cc2)csc1Nc1c(C)n(C)n(-c2ccccc2)c1=O	28µM*	-11%	-26%	1%	i
O=C(CSc1nc2c(oc3ccccc32)c(=O)[nH]1)Nc1cccc(Cl)c1	-15%	11µM*	10%	-62%	?
O=C1CCCCCN1C(=O)c1ccccc1	-16%	0%	-8%	14%	i
CCC1=C/C(=C/c2sc3ccccc3[n+]2CC)CC(C)(C)C1	?	?	-34%	-18%	i
Cc1cc(C)cc(NC(=O)Cc2csc(COc3cccc(C)c3)n2)c1	50µM*	-1%	-4%	-10%	i
C/C(=N\NC(=O)C1CC1)c1ccccn1	9%	nt	nt	nt	nt
O=C(COCC(=O)Nc1cccc(C(F)(F)F)c1)Nc1cccc(C(F)(F)F)c1	-9%	-20%	-14%	22µM*	i
c1csc(-c2cc(CSc3nnc(-c4ccncc4)o3)no2)c1	-5%	nt	nt	nt	nt
CCCCCCCC(=O)Oc1ccc(C(=O)O)cc1	-3%	nt	nt	nt	nt
CC(C)CC(=O)/C=C/n1c(=S)oc2ccccc21	10%	-27%	?	-45%	nt
CCCN1CNC(=S)N(c2cc(C)ccc2C)C1	?	-16%	-7%	-11%	i
COc1ccc(C(=O)CCN(C)C)c2ccccc12	nt	6.3µM*	nt	-103%	nt
CC(C)Oc1ccc(C(=O)Nc2nnc(SCC(=O)N3CCOCC3)s2)cc1	-13%	7%	10µM*	11%	i
CCOC(=O)c1cnc(SCc2nc(-c3ccccc3Cl)oc2C)nc1N	13%	nt	nt	nt	nt
Cc1ccc(C)c(Nc2cc(C(=O)NCCCN(C)C3CCCCC3)c3ccccc3n2)c1	?	-5%	-15%	-54%	?
O=C(c1cccc(C(F)(F)F)c1)N1CCC(c2nn(-c3ccc(Cl)cc3)c(=O)[nH]2)CC1	10µM*	nt	nt	nt	nt
CCSc1nc(-c2ccc(OC)cc2)cc(-c2ccccc2)c1C#N	-4%	?	-12%	3%	i
Nc1cccc2c1C(=O)N(C(=O)/C=C/c1cccc(F)c1)C2=O	?	14µM*	?	13%	i
CCc1ccc(CN(Cc2cn[nH]c2-c2ccc(OC)cc2)C(=O)Nc2ccc(Br)cc2)cc1	-2%	7.9µM*	nt	-40%	nt
